Shiga inhibitor: Shiga toxin inhibition | Vero cells, Shiga toxin protein synthesis inhibition reporter | inhibition, % at 38.7 µM | 9.2% of 290,000 active; in the data active = inhibition mostly above about 28%, no sharp cut-off; inactive = mostly below about 43%
NS1 function inh: influenza NS1 inhibition | Potency, µM (series often up to 46.1 µM) | AID 2326 | 0.4% of 270,000 active; calls by dose curve; note: actives are rising curves; nearly all actives have a fitted effect of over 50% in size
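Compounds were scored for reversing the slow growth caused by influenza A NS1 in S. cerevisiae, measured by optical density at 600 nm. Assay medium contained 2% galactose at pH 6.0; NS1-free yeast of the same strain were the positive control.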
FBPA Giardia inh: Giardia lamblia aldolase inhibition; A8B2U2; purified Giardia FBPA; Potency, µM (doses to about 59.6 µM), hits mostly inhibitors; 0.71% of 290,000 active; AID 2451; note: nearly all actives have a fitted effect of over 55% in size
Target sequence (A8B2U2 whole entry, looked up): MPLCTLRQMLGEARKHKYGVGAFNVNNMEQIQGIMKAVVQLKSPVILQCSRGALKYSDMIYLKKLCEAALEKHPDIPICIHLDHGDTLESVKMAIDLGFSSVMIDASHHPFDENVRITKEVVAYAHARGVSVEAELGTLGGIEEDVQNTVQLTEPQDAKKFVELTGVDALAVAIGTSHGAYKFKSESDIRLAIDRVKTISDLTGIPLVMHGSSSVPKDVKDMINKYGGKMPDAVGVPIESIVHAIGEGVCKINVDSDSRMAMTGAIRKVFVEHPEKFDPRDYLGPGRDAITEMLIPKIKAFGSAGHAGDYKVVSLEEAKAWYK
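Giardia FBPA (40 nM reagent) was preincubated 10 min at RT with compound (up to 57.5 uM final), then substrate plus GAPDH/TPI/NAD/arsenate coupling system with diaphorase/resazurin was added; resorufin fluorescence (525/598 nm) was read after 20 min.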
CHX counter: counter-screen for Shiga toxin inhibitors: cycloheximide protein synthesis inhibition. cell reporter, cycloheximide protein synthesis inhibition counterscreen. max response, %. 12% of 300,000 active. AID 2314; in the data active = max response mostly above about 13%, no sharp cut-off; inactive = mostly below about 14%; note: read at 38.3 µM for the half of the compounds with a filed dose
Pf growth 48h: inhibits P. falciparum growth in the first generation, 48 h; P. falciparum luciferase growth in erythrocytes, 48 h; Potency, µM (highest dose often 28.7 µM), most hits filed as inhibitors; 5.9% of 310,000 active
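Luminescence readout; reporter = integrated firefly luciferase in P. falciparum. RBC culture at 2% hematocrit, 0.1% parasitemia final, 37 C/5% CO2; decreased signal taken as growth inhibition.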
Pf growth 96h: inhibits malaria parasite growth, 96 h; P. falciparum luciferase reporter growth, 96 h; Potency, µM (series often up to 28.7 µM), actives largely listed as inhibitors; 6.9% of 320,000 active; AID 504834
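P. falciparum expressing integrated firefly luciferase, in erythrocytes at 2% hematocrit, 0.05% parasitemia, incubated with compounds 96 h at 37 C, 5% CO2. Growth inhibition read as loss of luminescence; two-generation exposure targets delayed-death apicoplast inhibitors.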
Hits are given with their value; [ ] = remark or other dose. Only some compounds are listed: those with a hit (about 21% of all), similar ones and a draw of the others. Unless noted, calls come from the whole dose curve; as a rule, active = well fitted curve in the direction sought with a large enough effect; inconclusive = small, poorly fitted or top-dose-only effect, or another doubt; inactive = no such curve, though single readings can be large; an effect the other way counts as inactive or inconclusive.

N#Cc1ccc(NC(=O)c2cccs2)nc1 was read as Shiga inhibitor 74, NS1 function inh inactive, FBPA Giardia inh inactive, CHX counter 24, Pf growth 48h inactive and Pf growth 96h inactive.
O=C(CCc1nnc(C2(c3ccc(Cl)cc3)CCC2)o1)N1CCCC1 was read as Shiga inhibitor 75, NS1 function inh inactive, FBPA Giardia inh inactive, CHX counter 25, Pf growth 48h inactive and Pf growth 96h inactive.
Screening Cc1ccc(C)n1-n1c(C)nc2sc3c(c2c1=O)CCCCC3 returned Shiga inhibitor inactive, NS1 function inh inactive, FBPA Giardia inh inactive, CHX counter inactive, Pf growth 48h 11.7µM and Pf growth 96h 11.7µM.
Cc1nn(Cc2ccccc2Cl)c(C)c1C(=O)N(C)CC(=O)Nc1cccc(F)c1 was read as Pf growth 48h 13.1µM and Pf growth 96h inconclusive.
Cc1ccc(C(=O)/C=C/c2ccc(-c3ccc(C)cc3)o2)cc1 was read as Shiga inhibitor inactive, NS1 function inh inactive, FBPA Giardia inh inactive, CHX counter inactive, Pf growth 48h inactive and Pf growth 96h inconclusive.
`COc1ccc(S(=O)(=O)N2CCCCC2)cc1NC(=O)c1ccccc1` gave Pf growth 48h inactive and Pf growth 96h inactive.
`CC(=O)N1CCc2c(sc(NC(=O)c3ccc4c(c3)OCCO4)c2C#N)C1` gave Shiga inhibitor inactive, NS1 function inh inactive, FBPA Giardia inh inactive, CHX counter 13, Pf growth 48h inconclusive and Pf growth 96h inactive.
For COCCOC(=O)c1[nH]c2c(c1C)C(=O)CC(c1ccc(F)cc1)C2 (configuration not stated) the results were Shiga inhibitor inactive, NS1 function inh inactive, FBPA Giardia inh inactive, CHX counter inactive and Pf growth 96h inconclusive.
`Cc1cc2c(OCC(O)CNCc3ccco3)cccc2[nH]1` (configuration not stated) gave Shiga inhibitor inactive, NS1 function inh inactive, FBPA Giardia inh inactive, CHX counter inactive, Pf growth 48h 2.9µM and Pf growth 96h 3.3µM.
Cc1ccc(NS(=O)(=O)c2ccc(CCC(=O)NC3CC3)cc2)cc1 was read as Shiga inhibitor inactive, NS1 function inh inactive, FBPA Giardia inh inactive, CHX counter inactive and Pf growth 48h inactive.
`CCN(CC(=O)Nc1ccccc1OC)C(=O)c1ccc(NC(=O)c2cccs2)cc1` gave Pf growth 48h 7.38µM and Pf growth 96h inconclusive.
CCN(c1ccccc1)S(=O)(=O)c1cccc(C(=O)NCC(c2cccs2)N2CCOCC2)c1 (configuration not stated) was read as Pf growth 48h 15µM and Pf growth 96h inconclusive.
`O=C(NCc1ccc(Cl)cc1)c1ccc(Br)o1` gave Shiga inhibitor inactive, NS1 function inh inactive, FBPA Giardia inh inactive, CHX counter inactive and Pf growth 48h inactive.
Screening O=C(Nc1ccccc1N1CCOCC1)c1cc(=O)[nH]c2ccccc12 returned Pf growth 48h inconclusive and Pf growth 96h inactive.
Screening O=C(OCC(=O)N1CCOCC1)c1ccc(F)cc1Cl returned Shiga inhibitor 51, NS1 function inh inactive, FBPA Giardia inh inactive, CHX counter 35, Pf growth 48h inactive and Pf growth 96h inactive.
Cn1nc(C(F)(F)F)c(C(=O)Nc2ccc(Cl)cc2)c1Cl was read as Shiga inhibitor inactive, NS1 function inh inactive, FBPA Giardia inh inactive, CHX counter inactive, Pf growth 48h inactive and Pf growth 96h inactive.
Screening CCCOc1c(Br)cc(C2C3=C(CCCC3=O)N(C)C3=C2C(=O)CCC3)cc1OC returned Shiga inhibitor inactive, NS1 function inh inactive, FBPA Giardia inh inactive, CHX counter inactive, Pf growth 48h 9.3µM and Pf growth 96h inactive.
`COC(=O)C(C)Sc1nnc(Cc2cc(=O)[nH]c(=O)[nH]2)n1-c1cccc(OC)c1` (configuration not stated) gave Shiga inhibitor inactive, NS1 function inh inactive, FBPA Giardia inh inactive, CHX counter inactive and Pf growth 96h inactive.
For COCCNC(=O)c1c(N)sc2c1CCCC2 the results were Shiga inhibitor inactive, NS1 function inh inactive, FBPA Giardia inh inconclusive, CHX counter inactive, Pf growth 48h 9.3µM and Pf growth 96h inconclusive.
Screening COc1ccc(C2CC(c3ccccc3)=NN2C(=O)CN2N=NC3C(=O)N(c4cccc(F)c4)C(=O)C32)cc1 (configuration not stated) returned Shiga inhibitor inactive, NS1 function inh inactive, FBPA Giardia inh inactive, CHX counter 11, Pf growth 48h inactive and Pf growth 96h inconclusive.
Screening C[C@H]1CN=C(N(C)C)N1CCc1ccc(F)cc1 returned Pf growth 48h inactive and Pf growth 96h inactive.
For COc1ccc(Br)cc1/C=N/n1c(COc2ccccc2)n[nH]c1=S the results were Shiga inhibitor inactive, NS1 function inh inactive, FBPA Giardia inh inactive, CHX counter inactive and Pf growth 96h inactive.
`O=C(NCC(c1cccs1)N1CCOCC1)C1CCN(S(=O)(=O)c2cccc(C(F)(F)F)c2)CC1` (configuration not stated) gave Pf growth 48h inconclusive and Pf growth 96h 10µM.
CCOc1ccc(/C=N/OCC(=O)NC(c2ccccc2)c2ccccc2)cc1 was read as Shiga inhibitor inactive, NS1 function inh inactive, FBPA Giardia inh inactive, CHX counter inactive, Pf growth 48h 7.38µM and Pf growth 96h 9.28µM.
`Cc1cccc(COc2ccccc2C(=O)N(C)CC(=O)Nc2cccc(F)c2)c1` gave Pf growth 48h inconclusive and Pf growth 96h 4.15µM.
Screening CCOc1ccc(-n2c(-c3ccc(OC)cc3)c[n+]3c2CCCCC3)cc1 returned Shiga inhibitor inactive, NS1 function inh inactive, FBPA Giardia inh inactive, CHX counter inactive, Pf growth 48h 0.738µM and Pf growth 96h inconclusive.
CC1CCc2cc(F)ccc2N1C(=O)CSc1nnc(-c2cccs2)n1C (configuration not stated) was read as Shiga inhibitor inactive, NS1 function inh inactive, FBPA Giardia inh inactive, CHX counter inactive, Pf growth 48h inconclusive and Pf growth 96h inconclusive.
For COc1cccc([C@@H]2Oc3ccc(Br)cc3C(=O)[C@H]2OC(=O)NCc2ccco2)c1 the results were FBPA Giardia inh inactive.
`CCOc1ccc(NC(=O)CN2CCN(CC(=O)Nc3ccc4c(c3)OCCO4)CC2)cc1` gave Shiga inhibitor inactive, NS1 function inh inactive, FBPA Giardia inh inactive, CHX counter inactive, Pf growth 48h inconclusive and Pf growth 96h inactive.
`S=C(NCCc1ccccc1)N/N=C/c1ccc(Cl)cc1` gave Shiga inhibitor inactive, NS1 function inh inactive, FBPA Giardia inh inactive, CHX counter inactive, Pf growth 48h inactive and Pf growth 96h inactive.
`O=C(NC(=Nc1nc2ccccc2o1)NC(=O)c1ccccc1)c1ccccc1` gave Shiga inhibitor inactive, NS1 function inh inactive, FBPA Giardia inh inactive, CHX counter inactive, Pf growth 48h inactive and Pf growth 96h inactive.

Assay outcomes from PubChem.
